We go through 96 molecules from PubChem BioAssay AID567 (The Scripps Research Institute Molecular Screening Center, 2006).

Out of some 65,000 compounds screened, about 370 (0.57%) were called active. Many of the other results were omitted from the sample, so actives are more common in it than they were. Unmarked numbers belong to inactive results.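 The calls were made as follows: active = activation above the screen-wide mean activation plus 3 SD (cut at about 19% in these data); inactive = the rest.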

The target of the experiment is 5-hydroxytryptamine receptor 1A (Homo sapiens) (UniProt P08908). As to the kind of experiment: agonism at serotonin HTR1A receptor – cell-based, CHO, Ga15 NFAT-bla reporter, primary screen (AID 567).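 Also: 0% = DMSO wells and 100% = 5-CT at EC100.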 To be noted: CHO 5-HT1a Ga15 NFAT-bla reporter, FRET ratio; at 10 µM; stronger effect = higher value; 0% basal, 100% maximal reference agonist.
Chain of 5-hydroxytryptamine receptor 1A (Homo sapiens) (P08908 whole entry, looked up): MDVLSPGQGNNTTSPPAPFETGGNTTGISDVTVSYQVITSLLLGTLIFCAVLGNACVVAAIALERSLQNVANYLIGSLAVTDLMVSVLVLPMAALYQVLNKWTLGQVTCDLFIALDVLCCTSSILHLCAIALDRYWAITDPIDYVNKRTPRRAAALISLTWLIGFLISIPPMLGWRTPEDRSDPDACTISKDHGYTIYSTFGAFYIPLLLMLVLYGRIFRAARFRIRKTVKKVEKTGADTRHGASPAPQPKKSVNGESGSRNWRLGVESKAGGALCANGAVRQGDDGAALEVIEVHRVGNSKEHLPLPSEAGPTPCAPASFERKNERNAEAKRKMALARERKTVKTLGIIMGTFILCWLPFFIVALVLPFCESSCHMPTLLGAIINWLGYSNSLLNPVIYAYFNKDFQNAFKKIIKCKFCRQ
For `CCCc1nc(-c2ccccc2O)n(-c2ccccc2)n1`, the activation is -3.29%.

Turning to `Cc1noc(COc2ccccc2OCC(O)CNC(C)(C)C)n1` (stereo unspecified), the activation is 2.09%.

Consider `Cc1ccccc1CSCC(=O)NC(=O)NC(C)(C)C`, for which the activation was -1.47%.

Consider `O=C(Nc1ccccc1N1CCN(c2ccccc2)CC1)c1cccc(F)c1`, for which the activation was 3.42%.

For `O=C(O)CCCC(=O)Nc1ccccc1-n1ccnc1`, the activation is -6.2%.

On to `CCN1C(=O)C(C(=O)NC(C)c2ccccc2)C2CC1(C)Oc1ccccc12` (stereo unspecified), for which the activation is -0.28%.

Take `CC(C)(C)n1nc2c(c1NC(=O)c1ccc(S(=O)(=O)N3CCCC3)cc1)CS(=O)C2` (stereo unspecified): the activation was -0.05%.

Consider `CCC1CCCCN1C(=O)Nc1cccc(NC(=O)N2CCCCC2CC)c1` (stereo unspecified), for which the activation is -2.03%.

With `CC1CCCN(c2ccc(C(=O)NCCc3ccccc3)cn2)C1` (stereo unspecified), the activation is -0.9%.

With `COc1ccc2c(c1OC)C(=O)OC2c1c(O)nc(SC)n(-c2ccccc2)c1=O` (stereo unspecified), the activation was 1.4%.

For the molecule `CCC(C(=O)N1CCOCC1)n1c(C(=O)OC)cc2occc21` (stereo unspecified), the activation was -0.28%.

As for `O=C(NCc1ccco1)c1ccc(CS(=O)(=O)Cc2ccc(F)cc2)o1`, the activation was -3.1%.

Consider `Fc1cnc(N2CCOCC2)nc1NCc1ccccc1`, for which the activation was -1.58%.

For the molecule `COc1ccc(-c2nn(-c3ccccc3)cc2C(=O)Nc2nc(CC(C)=O)ns2)cc1`, the activation was 59.1% (active).

As for `O=C1c2ccccc2-c2ncnc3c(N4CCOCC4)cc(N4CCOCC4)c1c23`, the activation is 0.99%.

For the molecule `CC1=C(C(=O)OCc2ccccc2)C(c2ccco2)n2ncnc2N1` (stereo unspecified), the activation is 2.82%.

Turning to `COc1ccccc1N1CC(O)=C(c2nc3ccccc3s2)C1=N`, the activation is -3.98%.

For `CCOC(=O)C1(Cc2ccc(O)cc2)NC(c2ccccc2F)C2C(=O)N(C)C(=O)C21` (stereo unspecified), the activation is -1.57%.

For the molecule `COc1ccc(C(=O)Nc2ccc(S(=O)(=O)Nc3onc(C)c3C)cc2)cc1OC`, the activation is -4.48%.

On to `CCCOC(=O)c1cc2ccccc2oc1=O`, for which the activation is -1.25%.

`CCOc1cc(C2C(C(=O)OC)=CN(C3CCCC3)C=C2C(=O)OC)cc(Br)c1O`: the activation was 14.4%.

With `Cn1nc(-c2ccc(Cl)cc2)c2cc(C(=O)NCc3ccco3)sc21`, the activation is -2.11%.

As for `Cc1nc(NC(=O)CCC(=O)O)sc1C(=O)N(C)C`, the activation was -1.18%.

With `CCC(=O)c1ccc(OCC(O)CN2CCN(c3cccc(C(F)(F)F)c3)CC2)cc1` (stereo unspecified), the activation was 36.5% (active).

On to `O=S(=O)(N1CCOCC1)N1CCN(c2ccccc2F)CC1`, for which the activation is -0.75%.

On to `O=C(CSc1ncccn1)NCCc1ccccc1`, for which the activation is 0.69%.

As for `CC(C)(C)n1c(=O)[nH]c2c(c1=O)CCC2`, the activation was -0.19%.

Regarding `CN(c1nc2ccccc2n2c(-c3ccco3)nnc12)S(=O)(=O)c1ccccc1`, the activation was 0.58%.

Regarding `Cc1noc(NS(=O)(=O)c2ccc(NC(=O)C34CCC(CC3)C4)cc2)c1C`, the activation was 0.73%.

`CSc1ccc(-c2c(C#N)c(N)nc3c2c(C)nn3-c2ccccc2)cc1`: the activation is 1.16%.

For the molecule `C=C(Br)Cn1c(CCCC)nc2ccccc21`, the activation is 0.52%.

For `CCCCOc1ccc(Cl)cc1CSc1nncn1N`, the activation was -1.4%.

In the case of `CCOC(=O)c1c(C)[nH]c(C(=O)NCc2ccccc2OC)c1C`, the activation is -0.94%.

On to `Cc1nc(N2CCCC2C(=O)O)c2oc3ccccc3c2n1` (stereo unspecified), for which the activation is 0.22%.

Turning to `CC(C)NS(=O)(=O)c1ccc(CCC(=O)N2CCOCC2)cc1`, the activation is -3.1%.

In the case of `COc1ccc(CC(NC(C)=O)C(=O)NC2CCN(C(=O)Nc3ccc(C#N)cc3)CC2)cc1OC` (stereo unspecified), the activation is 0.53%.

Regarding `CCOC(=O)C(C)Oc1cccc2c(=O)n(CC(=O)N3CCc4ccccc43)ccc12` (stereo unspecified), the activation was -0.82%.

Turning to `CCn1c(SCC(=O)Nc2nccs2)nnc1-c1ccncc1`, the activation is -0.84%.

For `CC1CCCCN1CC(=O)NCc1ccc2c(c1)OCO2` (stereo unspecified), the activation is 0.18%.

Take `O=C(Nc1ccccc1N1CCN(C(=O)c2ccccc2)CC1)c1ccc2c(c1)OCO2`: the activation was 60% (active).

For the molecule `O=C(COc1ccccc1)NCCc1nc2ccccc2[nH]1`, the activation is 2.44%.

With `CCOC(=O)C1CCN(C(c2cc3cc(C)cc(C)c3[nH]c2=O)c2nnnn2C2CCCCC2)CC1` (stereo unspecified), the activation was -0.97%.

In the case of `COc1ccccc1N(CC(=O)N1CCCCC1)S(=O)(=O)c1ccccc1`, the activation was -2.64%.

With `Cn1c(=O)c2c(ncn2CC(=O)N2CCN(c3ccccc3)CC2)n(C)c1=O`, the activation was -0.49%.

With `CN(C)c1ccc(NC(=O)c2ccncc2)c2ccccc12`, the activation was -2.38%.

For the molecule `O=C(Cn1cnc2c(nnn2Cc2ccc(F)cc2)c1=O)NCc1ccc2c(c1)OCO2`, the activation is -1.47%.

As for `CCOC(=O)Cn1c(=O)oc2cc(S(=O)(=O)N(C)Cc3ccco3)ccc21`, the activation was -3.37%.

Regarding `CC(C)CCNC(=O)C(C)N(C(=O)Cn1nnc(-c2ccc(F)cc2)n1)C1CCCC1` (stereo unspecified), the activation is 0.97%.

Turning to `CCCS(=O)(=O)Nc1c(C(=O)O)[nH]c2ccccc12`, the activation was -2.21%.

With `CCOC(=O)N1CCC(NC(=O)C(C)n2c3ccccc3c3cnn(C)c(=O)c32)CC1` (stereo unspecified), the activation was -1.53%.

For the molecule `O=C(CSc1nnc(-c2ccco2)o1)NCC(=O)c1ccccc1`, the activation was 0.23%.

With `CCOc1ccc(NC(=O)Nc2cc(C)ccc2OC)cc1`, the activation was -4.41%.

Turning to `CC(=O)NS(=O)(=O)c1ccccc1`, the activation is -2.33%.

`CC(C)CCNC(=O)C1CCCN(S(=O)(=O)c2ccc(F)cc2)C1` (stereo unspecified): the activation is 0.42%.

Regarding `Cc1ccc(CNC(=O)CN2CCN(Cc3ccc(Cl)cc3)C2=O)cc1`, the activation is 0.67%.

Take `CC1(C)NC(=O)N(CCOc2cccc(Oc3ccccc3)c2)C1=O`: the activation is -2.31%.

Take `O=C(C(c1ccccc1)c1ccccc1)N1CCN(CC(O)COc2ccccc2)CC1` (stereo unspecified): the activation was -2.69%.

Regarding `Cn1c(=O)c(=O)n(C)c2cc(S(=O)(=O)NCCc3ccccc3)ccc21`, the activation is -2.1%.

Regarding `O=C(CCn1c(=S)[nH]c2ccccc2c1=O)NCCCN1CCCC1=O`, the activation was -0.9%.

On to `O=C(COC(=O)CCc1c[nH]c(=O)[nH]1)Nc1ccccc1Cl`, for which the activation is -0.97%.

On to `COc1ccc(C2C3=C(CC(C)(C)CC3=O)Oc3ncn4nc(-c5cccnc5)nc4c32)cc1OC` (stereo unspecified), for which the activation is -3.54%.

Consider `COc1cc2ccccc2cc1C(=O)Nc1ccc(S(=O)(=O)Nc2cc(C)on2)cc1`, for which the activation is 0.01%.

Regarding `Cn1c(C(=O)NCCCN2CCN(c3cccc(Cl)c3)CC2)cc2c(=O)n(C)c3ccccc3c21`, the activation was 36.5% (active).

Consider `O=C(C1=C(O)C(=O)N(c2ncccn2)C1c1cccs1)c1ccco1` (stereo unspecified), for which the activation is -1.27%.

Regarding `O=C(c1ccc(-n2cnnn2)cc1)N1CCN(C(c2ccccc2)c2ccccc2)CC1`, the activation was -2.96%.

For the molecule `CC(=O)Cc1nsc(NC(=O)c2ccc(COc3ccc(C)cc3)o2)n1`, the activation is -1.31%.

As for `Cc1noc(NS(=O)(=O)c2ccc(N3CC(O)=C(c4ccccc4)C3=N)cc2)c1C`, the activation was 147% (active).

Take `CN(C)c1cc[n+](Cc2ccccc2)cc1`: the activation was 0.31%.

As to `Fc1ccc(Cn2nnnc2C(c2cccs2)N2CCCCCC2)cc1` (stereo unspecified), the activation was -2.4%.

As to `CC(C)N1C(=O)C2C(C(=O)NC3CCCCC3)C3C=CC2(O3)C1C(=O)NC1CCCC1` (stereo unspecified), the activation was -3.66%.

Consider `CCOc1ccc(NS(=O)(=O)c2ccc(OCC(=O)NCCCOC)cc2)cc1`, for which the activation was -1.21%.

On to `c1ccc(Nc2n[nH]nc2-c2ccccc2)cc1`, for which the activation was 0.42%.

As to `CCOc1ccccc1C1C(C(=O)OC)=CN(C)C=C1C(=O)OC`, the activation is 20.1% (active).

Regarding `O=C(CSC1=NCCS1)Nc1nc(-c2ccccc2)cs1`, the activation was -0.71%.

For the molecule `O=C(O)c1ccc(F)c(S(=O)(=O)Nc2ccccc2)c1`, the activation was 1%.

Take `CCOC(=O)CN(C(=O)CN1CCOCC1)c1ccc(Br)cc1`: the activation was -0.22%.

Turning to `CNC(=O)CSc1nnc(CCc2ccccc2)n1-c1ccccc1`, the activation was 0.04%.

On to `Cc1ccc(C(c2sc3nc(C)nn3c2O)N2CCN(c3ccccc3)CC2)cc1` (stereo unspecified), for which the activation is 1%.

In the case of `CCOC(=O)NC(C(F)(F)F)(C(F)(F)F)P(=O)(c1ccccc1)c1ccccc1`, the activation is -0.98%.

`CCc1c(C)nc(N2CCN(Cc3ccccc3)CC2)[nH]c1=O`: the activation is -1.04%.

Take `COC(=O)c1ccc(Oc2nc(Nc3ccc(F)cc3)nc(N3CCCC3)n2)cc1`: the activation is 0.02%.

Regarding `O=C1c2ccncc2C(=O)N1C1CCCCC1`, the activation is -3.22%.

Turning to `Cn1c(Cc2csc(N)n2)nnc1SC/C=C/c1ccccc1`, the activation is 0.48%.

As to `c1cc(-c2nn[nH]n2)ccc1CN1CCCCC1`, the activation was -2.19%.

Turning to `COc1ccccc1CNC(=O)CCCn1c(=O)c2ccccc2n(CC(=O)NC2CCCC2)c1=O`, the activation was -2.51%.

For the molecule `CCn1c(=O)cc(OCC(=O)NCCCN2CCN(c3cccc(Cl)c3)CC2)c2ccccc21`, the activation is -3.65%.

For `c1cnc(NC2C3CC4CC(C3)CC2C4)nc1` (stereo unspecified), the activation is -0.19%.

Take `Cc1ccc2c(c1)NCC(C(=O)NC1CCC(C)CC1)O2` (stereo unspecified): the activation is -2.41%.

On to `CCCOC(=O)CC1C(=O)NCCN1Cc1ccc(F)cc1` (stereo unspecified), for which the activation was 1.2%.

Turning to `O=C(c1ccc2c(c1)OCCO2)C1CCN(S(=O)(=O)c2cccc(F)c2)CC1`, the activation was -3.42%.

Turning to `Cc1cccc(NC(=O)C2CCCN2S(=O)(=O)c2ccc(F)cc2)c1C` (stereo unspecified), the activation was 0.24%.

On to `CC(=O)c1ccc(N2C(=NC(=O)C(C)C)SC3CS(=O)(=O)CC32)cc1` (stereo unspecified), for which the activation was -1.94%.

Regarding `CC1CCN(C(=O)Cn2cc(C(=O)c3ccco3)c3ccccc32)CC1`, the activation is -0.71%.

As to `N#Cc1ccc(CSc2nnc(-c3ccccn3)n2-c2ccc(Cl)cc2)cc1`, the activation is 0.34%.

In the case of `CCOCCCN1C(=O)CN(C2CCCCC2)C(=O)C1c1ccc(OCC)c(OC)c1` (stereo unspecified), the activation was 0.91%.

Regarding `COc1ccc(NC(=O)CN(C)S(=O)(=O)c2ccccc2)cc1OC`, the activation is -0.21%.
